# Mtb FBA inh = Mtb FBA enzyme inhibitors, primary screen, biochemical, fluorescence, strain H37Rv. inhibition, % at 1 µM. actives 2.3% (n = 360,000). Fructose-bisphosphate aldolase (Mycobacterium tuberculosis (strain ATCC 25618 / H37Rv)), …. AID 588726, 2011. purified M. tuberculosis FBA, fluorescence read-out; in the data active = inhibition above about 27%
# Target sequence (P9WQA3 whole entry, looked up): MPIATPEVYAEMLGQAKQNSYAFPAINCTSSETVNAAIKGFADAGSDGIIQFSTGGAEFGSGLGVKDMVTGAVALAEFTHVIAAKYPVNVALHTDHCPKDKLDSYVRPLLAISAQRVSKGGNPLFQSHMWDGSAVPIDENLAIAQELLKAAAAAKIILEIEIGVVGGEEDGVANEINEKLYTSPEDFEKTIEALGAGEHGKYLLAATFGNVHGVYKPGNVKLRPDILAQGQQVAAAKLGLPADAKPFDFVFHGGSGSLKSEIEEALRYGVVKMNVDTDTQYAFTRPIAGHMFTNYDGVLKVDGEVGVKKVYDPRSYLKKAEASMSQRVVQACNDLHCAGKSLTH
# Mtb bLac sens = beta-lactam sensitization of Mtb H37Rv, H37Rv; actives 0.27% (n = 330,000); inhibition, % at 25 µM; M. tuberculosis H37Rv growth with meropenem, percent inhibition; call rule not given here;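 also: growth measured after seven days incubation then overnight dye step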
# Rv3671c protease = Rv3671c serine protease inhibitors, primary screen, biochemical, fluorescence polarization, M. tuberculosis H37Rv; inhibition, % at 5.96 µM; actives 0.048% (n = 320,000); in the data active = inhibition above about 38%;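 also: extracellular domain of Rv3671c used as enzyme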
# RecA splice inh = Mtb RecA intein splicing inhibitors, primary screen, biochemical, fluorescence, HTS; AID 2221, 2009; actives 0.75% (n = 290,000); Protein RecA (Mycobacterium tuberculosis (strain ATCC 25618 / H37Rv)), P9WHJ3; cell-free RecA intein splicing; inhibition, % (no concentration beside the values); in the data active = inhibition above about 30%; inconclusive = no clear call, values can overlap the other calls
# Mtb UGM inh = M. tuberculosis UGM enzyme inhibitors, primary screen, biochemical, fluorescence polarization, single point. UDP-galactopyranose mutase (Mycobacterium tuberculosis (strain ATCC 25618 / H37Rv)), …. inhibition, % at 10 µM. AID 504406, 2011. purified UGM, fluorescence polarization probe displacement. actives 0.06% (n = 320,000); in the data active = inhibition above about 10%, passing the limit was not always enough; inconclusive = no clear call, values can overlap the other calls
# GDH-TPI counter = GDH-TPI coupling enzyme inhibitors, primary screen, artefact control for M. tuberculosis FBA inhibitor project, biochemical, absorbance, full deck; actives 1.2% (n = 360,000); inhibition, % at 4.8 µM; GDH-TPI coupled enzyme counterscreen, NADH absorbance; AID 588335, 2011; in the data active = inhibition above about 30%
# A number is an active result; – = inactive; ? = inconclusive; · = not tested or not shown; + = active, no number. The list is not random: actives were taken first. Their share in the collection is about 4%.
SMILES,Mtb FBA inh,Mtb bLac sens,Rv3671c protease,RecA splice inh,Mtb UGM inh,GDH-TPI counter
COc1ccc(N2CCN(CCNC(=O)Nc3ccc(C)cc3Cl)CC2)cc1,–,–,–,–,–,–
O=C(N/N=C/C=C/c1ccc2c(c1)OCO2)C(O)c1ccccc1 (stereo unspecified),–,–,–,–,–,56
O=C(NC(Cc1ccc(O)cc1)C(=O)N=Nc1c(O)[nH]c2ccccc12)c1ccccc1 (stereo unspecified),–,·,·,·,·,–
CN(C)CCCNc1nc(N)c([N+](=O)[O-])c(NCc2ccccc2)n1,–,–,·,–,–,41
Cn1nnnc1Sc1ncnc2scc(-c3ccc(Cl)cc3)c12,–,–,–,·,–,–
Cc1ccc(S(=O)(=O)N2CCC(C(=O)NNC(=O)c3ccccc3O)CC2)cc1,–,–,–,–,–,–
COc1cccc(C(=O)NCC(=O)N2CCN(c3ccc(C(F)(F)F)cn3)CC2)c1,–,·,·,·,·,–
Cc1cc(C)c[n+](-c2[nH]c(=O)sc2/C=N/N=C(\[O-])c2cccnc2)c1,–,–,–,–,–,35
CCC1Oc2ccc(C)cc2N(CC(=O)N2CCOCC2)C1=O (stereo unspecified),–,–,–,–,–,–
CN(C)c1ccc(C(=O)Nc2nnc(-c3ccc(Cl)cc3)o2)cc1,–,–,–,–,–,34.7
COc1ccc(CN2CCC(CO)(CCOc3ccccc3)CC2)c(OC)c1C,–,–,–,–,–,–
CC1=CS/C(=C(/C#N)C(=O)N2CCCCC2)N1c1ccccc1,–,–,–,–,–,45
Cc1noc(C)c1COC(=O)c1cc2c3ccccc3n(C)c2s1,–,–,–,·,–,40
O=C(Nc1cccc(/C=C/c2nc3ccccc3c(=O)[nH]2)c1)c1ccccc1Cl,–,–,–,–,–,49
CC(C)(C)n1nnnc1C(c1cc2cc3c(cc2[nH]c1=O)OCCO3)N1CCSCC1 (stereo unspecified),33.7,–,–,–,–,–
COc1ccc(-c2cncc3nccn23)cc1OC,–,·,·,·,·,–
Cc1nc(C)c(C(=O)OCC(=O)NCc2ccccc2Cl)s1,–,–,–,·,–,–
CC(/C=N/NC(=O)c1cc(-c2ccncc2)nc2ccccc12)=C\c1ccco1,–,?,–,·,–,–
Cc1ccc2c(c1)C(O)(CC(=O)/C=C/C=C/c1ccccc1)C(=O)N2 (stereo unspecified),–,–,–,–,–,38
CCOc1ccc(/C(CCC(=O)O)=N/NC(=O)c2cccc(S(=O)(=O)Nc3ccccc3OC)c2)cc1,–,–,–,·,11,–
CC(=O)Nc1ccc(S(=O)(=O)NCC(=O)OCC(=O)N2CC(C)OC(C)C2)cc1 (stereo unspecified),–,–,–,·,–,–
CCOC(=O)C1=CN(Cc2cccc(F)c2)S(=O)(=O)N(CC)C1c1ccc(C(F)(F)F)cc1 (stereo unspecified),–,·,·,·,·,–
COC(=O)c1sc2nc3c(cc2c1N)COC(C)(C)C3,–,–,–,–,–,–
COc1ccc(-c2cc3nc4n(c(=O)c3s2)CCCCC4)cc1,+,–,–,–,–,–
COc1ccccc1N1N=C(C(=O)c2ccccc2)C2C(=O)N(c3ccc(Br)cc3)C(=O)C21 (stereo unspecified),–,–,–,–,30.8,–
SMILES,Mtb FBA inh,Mtb bLac sens,Rv3671c protease,RecA splice inh,Mtb UGM inh,GDH-TPI counter
Cc1ccc(N=C2NC(=O)/C(=C/c3cccnc3)S2)c(C)c1,–,–,–,–,–,33
COc1ccc(CCNC(=O)c2cc(S(=O)(=O)N3CCOCC3)ccc2F)cc1,–,–,–,·,–,–
Cc1c(N=Cc2c(O)n(CCc3ccc(F)cc3)c(=O)[nH]c2=O)c(=O)n(-c2ccccc2)n1C,–,–,–,–,–,36
CN(C)CCCNC(=O)/C(=C\c1ccc(-c2cccc([N+](=O)[O-])c2)o1)NC(=O)c1ccccc1,–,–,–,–,–,35.3
O=C(NCCCCc1ccccc1)c1cccc(Br)c1,–,–,–,–,–,–
COc1ccc(/C=C/C(=O)NC(=S)NNC(=O)c2ccco2)cc1,–,–,–,–,–,41
CC(C)Nc1cc(C(C)(C)C)nc2c(-c3ccccc3)cnn12,29,–,–,–,–,–
CN1CCN(Cc2cn3cccnc3n2)CC1,–,–,–,–,–,–
CN(C)c1nc(N)c([N+](=O)[O-])c(NCc2ccccc2)n1,–,–,–,–,–,42
C=CC[C@]12CCc3sccc3C1N(c1ccc(C(=O)OCC)cc1)C2=O (stereo partly specified),–,–,–,·,–,–
CN(C)c1nc(N)c([N+](=O)[O-])c(NCCO)n1,–,–,–,–,–,51
CC1Cc2ccccc2N1Cc1cccc([N+](=O)[O-])c1 (stereo unspecified),–,–,–,–,–,–
c1ccc2c(c1)CCCN2c1nc2ccccc2n2cnnc12,–,–,–,–,–,36
CC1(C(=O)NC2CCCCC2)CCC(=O)N1CC(F)(F)F (stereo unspecified),–,·,·,·,·,·
COc1ccc(NC2CCCN(C(=O)c3cccc(C)n3)C2)cc1OC (stereo unspecified),–,–,–,–,–,–
Cc1cc(NCC2CCCO2)n2c(nc3ccccc32)c1C#N (stereo unspecified),+,–,–,–,–,–
c1ccc(-c2nc3c(ccc4ccccc43)[nH]2)nc1,–,–,–,–,–,33
CC(=O)Nc1cc(-c2cccc(C(=O)NCCN(C)C)c2)cn2c(-c3ccccc3)cnc12,–,·,·,·,·,–
CNC(=S)N/N=C/c1ccc(OCC(=O)Nc2c(C)cc(C)cc2C)c(OC)c1,–,–,–,–,–,–
CC(C)c1cc(NCC2CCCO2)n2c(nc3ccccc32)c1C#N (stereo unspecified),+,–,–,–,–,–
Cc1ccsc1/C=N/NC(=O)c1nnn(-c2nonc2N)c1C(C)C,–,–,–,–,–,34
CCCCn1c(=O)[nH]c(=O)c2c(C(=O)OCC)cc(-c3ccc(OC(F)F)cc3)nc21,–,–,–,–,–,–
COc1ccccc1/C=N/N1C(=O)c2cccc3cccc(c23)C1=O,–,–,–,–,–,34
Cc1ccccc1-c1cccc([C@@H]2C[C@H]3[C@H](CON3C)CN2Cc2ccccc2)c1,–,·,·,·,·,–
CCOC(=O)C1(C(=O)OCC)NC(=O)CC1CC(C)C (stereo unspecified),–,·,·,·,·,–
CC(C)(C)CC(C)(C)n1nnnc1N,–,·,·,·,·,–
COc1ccc(-c2cc(C(F)(F)F)nc(SCC(=O)NCc3ccco3)n2)cc1OC,–,–,–,–,–,31

# Assay outcomes as filed in PubChem.
